Source: PubChem BioAssay (EPA / NIEHS)
“And” between values parts separate entries of the source, which are not always exact repeats. Equal values may be shown once. Where a structure was tested more than once in an assay, its records may differ in their call. The source made the active and inactive calls. How the source made its calls: active means hit-call score of the fitted dose curve at least 0.9, where 1 is the maximum; inactive means score below 0.9.

What was measured:
Settings in all cases: mRNA level, 48 h; actives raise or lower the signal
CYP2C9 (gene 1559) = assay: LTEA_HepaRG_CYP2C9: Life Technologies and Expression Analysis (LTEA) Assay for CYP2C9 using HepaRG (AID 2283484)
Procedure, shortened: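 Differentiated human HepaRG cells in serum-free induction medium were exposed 48 h to chemicals in 8-point half-log series from 100 uM (0.5% DMSO), in duplicate. CYP2C9 mRNA was measured by qRT-PCR, normalized to ACTB/GAPDH/POLR2A, with bidirectional fitting versus DMSO.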

CYP2E1 (gene 1571) = assay: LTEA_HepaRG_CYP2E1: Life Technologies and Expression Analysis (LTEA) Assay for CYP2E1 using HepaRG (AID 2283485)
Procedure, shortened: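 HepaRG cells in serum-free induction medium exposed 48 h to test chemicals, 8 half-log concentrations up to 100 uM in 0.5% DMSO, duplicate. CYP2E1 mRNA by qRT-PCR, normalized to ACTB, GAPDH, POLR2A; bidirectional fit versus DMSO.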

CYP4A11 (gene 1579) = assay: LTEA_HepaRG_CYP4A11: Life Technologies and Expression Analysis (LTEA) Assay for CYP4A11 using HepaRG (AID 2283486)
Procedure, shortened: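 Readout is CYP4A11 transcript level by qRT-PCR, normalized to three housekeeping genes and fitted bidirectionally against 0.5% DMSO. Human HepaRG cells were treated 48 h, in duplicate, with an 8-point half-log series topping at 100 uM.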

[1] = read-out: Cytochrome P450 3A4 (Homo sapiens) (UniProt P08684); assay: LTEA_HepaRG_CYP3A4: Life Technologies and Expression Analysis (LTEA) Assay for CYP3A4 using HepaRG (AID 2283487)
Procedure, shortened: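 CYP3A4 transcript measured by TaqMan qRT-PCR and normalized to three housekeeping genes after 48 h chemical exposure of human HepaRG cells. Top concentration 100 uM, half-log steps, 0.5% DMSO vehicle; gain or loss fitted against DMSO baseline.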

[2] = read-out: DNA damage-inducible transcript 3 (DDIT3), DDIT3 (gene 1649); assay: LTEA_HepaRG_DDIT3: Life Technologies and Expression Analysis (LTEA) Assay for DNA damage-inducible transcript 3 (DDIT3) using HepaRG (AID 2283488)
Procedure, shortened: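 Differentiated human HepaRG cells in serum-free induction medium were exposed in duplicate for 48 h to 8 concentrations (top 100 uM, half-log steps, 0.5% DMSO). DDIT3 mRNA measured by TaqMan qRT-PCR, normalized to ACTB/GAPDH/POLR2A; bidirectional fit versus DMSO.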

[3] = read-out: Pro-epidermal growth factor (Homo sapiens) (UniProt P01133); assay: LTEA_HepaRG_EGF: Life Technologies and Expression Analysis (LTEA) Assay for Epidermal growth factor (EGF) using HepaRG (AID 2283489)
Procedure, shortened: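 EGF transcript measured by Fluidigm TaqMan qRT-PCR with three housekeeping genes for normalization, 48 h after dosing HepaRG cultures in duplicate (top 100 uM, half-log steps, 0.5% DMSO vehicle). Gain or loss relative to DMSO fitted.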

[4] = read-out: Early growth response protein 1 (EGR1) transcription factor, EGR1 (gene 1958); assay: LTEA_HepaRG_EGR1: Life Technologies and Expression Analysis (LTEA) Assay for Early growth response protein 1 (EGR1) transcription factor using HepaRG (AID 2283490)
Procedure, shortened: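 Differentiated HepaRG cells in serum-free induction medium exposed 48 hours, duplicate, to 8 half-log concentrations up to 100 uM in 0.5% DMSO. EGR1 mRNA measured by TaqMan qRT-PCR, normalized to ACTB, GAPDH, POLR2A; bidirectional fit versus DMSO.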

[5] = read-out: Ezrin (EZR), EZR (gene 7430); assay: LTEA_HepaRG_EZR: Life Technologies and Expression Analysis (LTEA) Assay for Ezrin (EZR) using HepaRG (AID 2283491)
Procedure, shortened: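 HepaRG, 48 h chemical exposure, 8-pt half-log series from 100 uM, 0.5% DMSO vehicle, duplicates. Read-out: EZR mRNA by TaqMan qRT-PCR (Fluidigm array), housekeeping-normalized; bidirectional curve fit vs DMSO baseline.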

[6] = read-out: Cytochrome P450 3A7 (Homo sapiens) (UniProt P24462); assay: LTEA_HepaRG_CYP3A7: Life Technologies and Expression Analysis (LTEA) Assay for CYP3A7 using HepaRG (AID 2283492)
Procedure, shortened: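 CYP3A7 transcript measured by qRT-PCR (ACTB, GAPDH, POLR2A normalization) after 48 h chemical exposure of HepaRG cells in duplicate. Eight half-log concentrations, maximum 100 uM, 0.5% DMSO vehicle; bidirectional curve fitting against DMSO baseline.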

CYP3A5 (gene 1577) = assay: LTEA_HepaRG_CYP3A5: Life Technologies and Expression Analysis (LTEA) Assay for CYP3A5 using HepaRG (AID 2283493)
Procedure, shortened: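 Differentiated HepaRG cells in serum-free induction medium were dosed 48 h with test chemicals (8-point half-log series, top 100 uM, 0.5% DMSO, duplicate). CYP3A5 mRNA measured by qRT-PCR, normalized to ACTB, GAPDH, POLR2A; bidirectional fit versus DMSO.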

Cytochrome P450 3A7 (Homo sapiens), sequence (P24462 whole entry, looked up): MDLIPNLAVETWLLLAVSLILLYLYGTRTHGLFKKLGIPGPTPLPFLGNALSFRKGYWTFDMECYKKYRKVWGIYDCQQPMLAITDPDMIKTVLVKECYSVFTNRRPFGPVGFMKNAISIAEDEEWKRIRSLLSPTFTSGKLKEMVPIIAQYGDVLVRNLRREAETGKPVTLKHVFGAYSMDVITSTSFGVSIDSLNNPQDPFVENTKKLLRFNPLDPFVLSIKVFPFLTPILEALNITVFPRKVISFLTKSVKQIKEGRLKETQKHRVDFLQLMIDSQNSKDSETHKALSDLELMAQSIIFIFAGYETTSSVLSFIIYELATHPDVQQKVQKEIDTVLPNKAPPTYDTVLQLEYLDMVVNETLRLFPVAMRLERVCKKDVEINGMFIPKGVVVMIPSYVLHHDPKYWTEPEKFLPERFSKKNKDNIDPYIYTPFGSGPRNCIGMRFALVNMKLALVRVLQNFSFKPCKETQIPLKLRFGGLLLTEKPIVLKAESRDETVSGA
Cytochrome P450 3A4 (Homo sapiens), sequence (P08684 whole entry, looked up): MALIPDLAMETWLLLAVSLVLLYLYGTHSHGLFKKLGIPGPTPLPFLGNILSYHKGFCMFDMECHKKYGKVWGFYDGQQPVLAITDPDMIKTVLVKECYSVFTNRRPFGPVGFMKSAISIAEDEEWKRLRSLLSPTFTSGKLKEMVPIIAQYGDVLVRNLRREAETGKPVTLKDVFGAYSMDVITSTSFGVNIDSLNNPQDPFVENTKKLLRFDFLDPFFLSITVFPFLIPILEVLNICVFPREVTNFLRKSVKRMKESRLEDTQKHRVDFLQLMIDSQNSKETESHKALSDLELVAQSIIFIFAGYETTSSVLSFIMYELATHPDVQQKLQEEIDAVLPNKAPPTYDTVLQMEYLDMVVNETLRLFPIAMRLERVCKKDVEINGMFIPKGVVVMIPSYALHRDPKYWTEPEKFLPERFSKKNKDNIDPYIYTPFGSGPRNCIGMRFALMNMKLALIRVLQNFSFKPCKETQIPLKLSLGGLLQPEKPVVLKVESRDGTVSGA

SMILES | outcome (CYP2C9 (gene 1559)) | AC50 (CYP2E1 (gene 1571)) | outcome (CYP4A11 (gene 1579)) | AC50 [1] | outcome [2] | outcome [3] | outcome [4] | outcome [5] | outcome [6] | outcome (CYP3A5 (gene 1577)) | AC50 (CYP2C9 (gene 1559)) | AC50 (CYP4A11 (gene 1579)) | AC50 [2] | AC50 [4] | AC50 [5] | AC50 [6] | AC50 (CYP3A5 (gene 1577)) | outcome (CYP2E1 (gene 1571)) | outcome [1]
COc1nc(NC(C)C)nc(NC(C)C)n1 | inactive | 37 µM (active) | inactive | 7.19 µM (active) | inactive | inactive | inactive | inactive | inactive | inactive |  |  |  |  |  |  |  |  | 
CCCN(CCC)c1c([N+](=O)[O-])cc(S(N)(=O)=O)cc1[N+](=O)[O-] | inactive | 15.6 µM (active) and 12.9 µM (active) and 20.1 µM (active) | inactive | 8.79 µM (active) and 12.1 µM (active) and 90.8 µM (active) | inactive |  |  | inactive | inactive | inactive | 95 µM (active) and 82 µM (active) | 93.5 µM (active) and 15.8 µM (active) | 93.7 µM (active) and 67.7 µM (active) | 93.2 µM (active) and 83.6 µM (active) and 78.9 µM (active) | 95.9 µM (active) and 78 µM (active) | 6.08 µM (active) | 93.8 µM (active) and 50 µM (active) |  | 
Oc1ccccc1-c1ccccc1 | inactive |  | inactive |  | inactive | inactive | inactive | inactive | inactive |  |  |  |  |  |  |  |  | inactive | inactive
COC(=O)C(C)Oc1ccc(Oc2ccc(Cl)cc2Cl)cc1 (stereo unspecified) | inactive | 50 µM (active) |  |  | inactive | inactive | inactive | inactive |  | inactive |  | 12.7 µM (active) |  |  |  | 27.3 µM (active) |  |  | inactive
CN(C)C(=S)SSC(=S)N(C)C | inactive |  | inactive |  | inactive | inactive | inactive | inactive | inactive | inactive |  |  |  |  |  |  |  | inactive | inactive
C=CC1(C)OC(=O)N(c2cc(Cl)cc(Cl)c2)C1=O (stereo unspecified) | inactive | 40.1 µM (active) | inactive | 13.6 µM (active) | inactive | inactive | inactive | inactive |  | inactive |  |  |  |  |  | 20.8 µM (active) |  |  | 
CCCCNC(=O)n1c(NC(=O)OC)nc2ccccc21 | inactive |  | inactive |  | inactive | inactive | inactive | inactive | inactive | inactive |  |  |  |  |  |  |  | inactive | inactive
CNC(=O)ON=CC(C)(C)SC | inactive |  | inactive |  | inactive | inactive | inactive | inactive | inactive | inactive |  |  |  |  |  |  |  | inactive | inactive
CCCCOC(=O)c1ccccc1C(=O)OCCCC | inactive |  | inactive |  | inactive | inactive | inactive | inactive | inactive | inactive |  |  |  |  |  |  |  | inactive | inactive
CC(C)C1(C)N=C(c2nc3ccccc3cc2C(=O)O)NC1=O (stereo unspecified) | inactive |  | inactive | 18.8 µM (active) | inactive | inactive | inactive | inactive | inactive | inactive |  |  |  |  |  |  |  | inactive | 
CS/C(C)=N/OC(=O)N(C)SN(C)C(=O)O/N=C(\C)SC | inactive | 9.92 µM (active) | inactive |  | inactive | inactive | inactive | inactive | inactive | inactive |  |  |  |  |  |  |  |  | inactive
CNC(=S)S | inactive |  | inactive |  | inactive | inactive | inactive | inactive | inactive | inactive |  |  |  |  |  |  |  | inactive | inactive
CC(Oc1ccc(Cl)cc1Cl)C(=O)O (stereo unspecified) | inactive |  |  |  | inactive | inactive | inactive | inactive | inactive | inactive |  | 71.5 µM (active) |  |  |  |  |  | inactive | inactive
CCNc1nc(Cl)nc(NC(C)C)n1 | inactive | 16.6 µM (active) |  | 15.7 µM (active) | inactive | inactive | inactive | inactive | inactive | inactive |  | 50 µM (active) |  |  |  |  |  |  | 
O=C(O)c1nc(Cl)ccc1Cl | inactive | 17.6 µM (active) | inactive |  | inactive | inactive | inactive | inactive | inactive | inactive |  |  |  |  |  |  |  | inactive | inactive
C=CCC1=C(C)C(OC(=O)C2C(C=C(C)C)C2(C)C)CC1=O (stereo unspecified) | inactive | 70.6 µM (active) and 76.7 µM (active) and 60.9 µM (active) |  |  | inactive | inactive |  | inactive | inactive | inactive | 87.4 µM (active) | 93.2 µM (active) and 95.2 µM (active) |  | 64.1 µM (active) and 71.1 µM (active) and 50 µM (active) |  |  |  |  | inactive
CON(C)C(=O)Nc1ccc(Cl)c(Cl)c1 | inactive | 77.6 µM (active) |  | 78.6 µM (active) | inactive | inactive | inactive | inactive | inactive | inactive |  | 86.6 µM (active) |  |  |  |  |  |  | 
